Test results reported in PubChem BioAssay (NCATS).
Inconclusive results are not listed. Values without a mark were called inactive. Active and inactive are the calls of the source. The call rests on the fitted dose curve; in most records, active means well fitted curve in the direction sought with a large enough effect; inconclusive means small, poorly fitted or top-dose-only effect, or another doubt; inactive means no such curve, though single readings can be large or run the other way.

Experiment: qHTS Assay for Identifying Gametocytocidal Compounds (AID 743244);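 on max response: actives lower the fluorescent signal which means gametocytes are killed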
Settings: P. falciparum 3D7 stage III-V gametocytes, alamarBlue, 72 h; max response: active compounds read low
Procedure, shortened: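 Compounds are pinned into medium, gametocytes (stage III–V, 3D7, 20,000 cells/well) added, and plates held 72 h at 37 °C in 5% CO2. AlamarBlue follows for 24 h before fluorescence reading.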
On the % scale 0 is the no-effect control and ±100 the full control effect; potency means the concentration at half of the fitted maximal effect.

| Compound | max response | Potency |
| --- | --- | --- |
| CP(=O)(O)C1=CCNCC1 | 6.19% | – |
| NC(N)=NOCC[C@H](N)C(=O)O | -9% | – |
| Cc1c2ccncc2c(C)c2c1[nH]c1ccccc12 | – | 1.78 µM (active) |
| NC(Cc1cc(O)c(O)cc1O)C(=O)O (stereo not given) | 2.05% | – |
| Clc1ccc(N2CC3CCC(C2)N3)nn1 | 23.5% | – |
| COc1ccc2[nH]c3c(c2c1)CCNC3 | -9.37% | – |
| NC(Cc1ccc(N(CCCl)CCCl)cc1)C(=O)O (stereo not given) | 8.23% | – |
| N[C@@H](Cn1oc(=O)[nH]c1=O)C(=O)O | 11.5% | – |
| CCCn1c(=O)c2[nH]c(C3CCCC3)nc2n(CCCOC(=O)c2ccc(S(=O)(=O)F)cc2)c1=O | 11.9% | – |
| C[Se]C[C@H](N)C(=O)O | -6.02% | – |
| CN1CCc2cccc(Cl)c2CC1 | 33.5% | – |
| NC(=O)c1cc(N2CC2)c([N+](=O)[O-])cc1[N+](=O)[O-] | 5.78% | – |
| C[C@@H]1[C@@H]2Cc3ccc(O)cc3[C@@]1(C)CCN2CC1CC1 | 29.7% | – |
| C[N+](C)(C)CCOC(=O)CBr | 20.4% | – |
| CCCN(CCC)CCc1c[nH]c2ccc(C(N)=O)cc12 | -3.58% | – |
